Reference: ChEMBL document CHEMBL3988442, “University of Dundee, Small-Polar-MMV Screening Library” (2021)
For part of these data: Entries with a potency or affinity are not part of this list.

Key:
Parameters in all cases: scale not given: direction of the effect not stated beside the values
[1] = target: Protein translocase subunit SecA (Escherichia coli (strain K12)) (UniProt P10408); test: Assay to Identify E. coli SecA ATPase Inhibitors; format: functional; conditions: 30 µM
[2] = target: T1, Ubiquitin-activating enzyme e1, putative (Leishmania donovani (strain BPK282A1)) (UniProt E9BSI1); test: Leishmania donovani Ubiquitin Activating Enzyme (LdE1); format: functional; conditions: 30 µM
T1 sequence (whole entry): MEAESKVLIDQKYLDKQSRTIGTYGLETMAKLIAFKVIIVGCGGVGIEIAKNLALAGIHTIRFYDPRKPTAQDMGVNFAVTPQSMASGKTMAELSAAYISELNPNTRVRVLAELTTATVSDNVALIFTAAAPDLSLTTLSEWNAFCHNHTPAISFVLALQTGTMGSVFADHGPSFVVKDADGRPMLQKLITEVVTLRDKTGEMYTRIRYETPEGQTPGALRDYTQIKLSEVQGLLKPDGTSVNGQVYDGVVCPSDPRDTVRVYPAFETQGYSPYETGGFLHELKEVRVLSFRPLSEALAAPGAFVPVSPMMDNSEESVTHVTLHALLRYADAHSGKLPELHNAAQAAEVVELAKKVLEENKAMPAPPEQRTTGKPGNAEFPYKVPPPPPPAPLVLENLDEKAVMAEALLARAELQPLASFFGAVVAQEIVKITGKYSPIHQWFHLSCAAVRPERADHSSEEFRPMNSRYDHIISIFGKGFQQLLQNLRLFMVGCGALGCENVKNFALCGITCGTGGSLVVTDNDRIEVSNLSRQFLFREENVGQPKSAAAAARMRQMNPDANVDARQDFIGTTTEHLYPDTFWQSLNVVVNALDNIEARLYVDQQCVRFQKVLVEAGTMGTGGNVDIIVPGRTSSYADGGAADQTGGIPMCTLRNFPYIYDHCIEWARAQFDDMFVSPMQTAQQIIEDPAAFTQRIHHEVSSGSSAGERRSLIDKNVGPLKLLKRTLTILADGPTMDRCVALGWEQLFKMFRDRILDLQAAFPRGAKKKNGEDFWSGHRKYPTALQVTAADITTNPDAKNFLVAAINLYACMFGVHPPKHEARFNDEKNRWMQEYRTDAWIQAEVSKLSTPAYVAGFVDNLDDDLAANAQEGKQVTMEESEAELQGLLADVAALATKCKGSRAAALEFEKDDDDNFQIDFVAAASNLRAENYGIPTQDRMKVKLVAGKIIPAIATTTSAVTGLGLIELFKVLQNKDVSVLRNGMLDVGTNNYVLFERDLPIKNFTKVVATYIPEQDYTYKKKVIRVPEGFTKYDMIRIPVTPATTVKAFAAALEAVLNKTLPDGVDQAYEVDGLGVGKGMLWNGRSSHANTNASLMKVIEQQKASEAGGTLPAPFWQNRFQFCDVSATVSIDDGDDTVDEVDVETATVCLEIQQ

[3] = target: Sialic acid-binding Ig-like lectin 9 (Homo sapiens) (UniProt Q9Y336); test: Hs-Siglec9 ALPHAscreen SOP 20170721; conditions: 10 µM
Trypanosoma cruzi = test: Trypanosoma cruzi phosphomannomutase and mannose-1-phosphate guanylyltransferase assay; format: functional; conditions: 10 µM
[4] = target: T2, Arginase-2, mitochondrial (Homo sapiens) (UniProt P78540); test: in vitro enzyme assay to detect the production of urea directly proportional to the activity of Arginase II; format: functional; conditions: 33.3 µM; also: in the data most compounds retested in dose-response had high values
T2 sequence (whole entry): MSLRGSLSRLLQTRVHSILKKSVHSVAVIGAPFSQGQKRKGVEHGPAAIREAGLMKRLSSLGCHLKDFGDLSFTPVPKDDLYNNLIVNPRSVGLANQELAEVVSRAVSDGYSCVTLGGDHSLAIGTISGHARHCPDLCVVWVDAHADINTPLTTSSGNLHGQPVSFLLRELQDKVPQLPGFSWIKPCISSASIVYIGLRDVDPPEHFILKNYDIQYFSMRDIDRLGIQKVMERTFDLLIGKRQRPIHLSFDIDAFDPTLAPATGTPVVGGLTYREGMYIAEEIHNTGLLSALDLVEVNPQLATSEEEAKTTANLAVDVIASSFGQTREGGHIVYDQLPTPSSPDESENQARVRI

[5] = target: T3, Proteasome subunit beta (Trypanosoma cruzi) (UniProt O96673); test: Trypanosoma cruzi proteasome chymotrypsin-like activity (TcProtChymo) assay.; also: in the data most compounds retested in dose-response had high values; format: functional; conditions: 9.37 µM
T3 sequence (whole entry): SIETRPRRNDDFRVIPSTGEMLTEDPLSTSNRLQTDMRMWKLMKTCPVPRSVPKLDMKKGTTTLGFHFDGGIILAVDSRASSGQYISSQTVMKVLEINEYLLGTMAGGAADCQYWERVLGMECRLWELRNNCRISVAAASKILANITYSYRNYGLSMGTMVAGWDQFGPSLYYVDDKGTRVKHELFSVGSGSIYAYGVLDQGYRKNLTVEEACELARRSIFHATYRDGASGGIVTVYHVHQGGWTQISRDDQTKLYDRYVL

Homo sapiens = species on record: Homo sapiens; test: To identify inhibition of the IFN signalling (Jak-Stat) pathway via expression of an eGFP reporter gene under the control of an IFN-stimulated response element (ISRE) containing MxA promoter.; format: functional; conditions: 30 µM
[6] = target: T4, Tyrosyl-tRNA synthetase, putative (Trypanosoma cruzi (strain CL Brener)) (UniProt Q4DSP6); test: Trypanosoma cruzi tyrosyl tRNA synthetase (TcYRS) _High Tyrosine SOP; format: functional; conditions: 30 µM; also: in the data most compounds retested in dose-response had high values
T4 sequence (whole entry): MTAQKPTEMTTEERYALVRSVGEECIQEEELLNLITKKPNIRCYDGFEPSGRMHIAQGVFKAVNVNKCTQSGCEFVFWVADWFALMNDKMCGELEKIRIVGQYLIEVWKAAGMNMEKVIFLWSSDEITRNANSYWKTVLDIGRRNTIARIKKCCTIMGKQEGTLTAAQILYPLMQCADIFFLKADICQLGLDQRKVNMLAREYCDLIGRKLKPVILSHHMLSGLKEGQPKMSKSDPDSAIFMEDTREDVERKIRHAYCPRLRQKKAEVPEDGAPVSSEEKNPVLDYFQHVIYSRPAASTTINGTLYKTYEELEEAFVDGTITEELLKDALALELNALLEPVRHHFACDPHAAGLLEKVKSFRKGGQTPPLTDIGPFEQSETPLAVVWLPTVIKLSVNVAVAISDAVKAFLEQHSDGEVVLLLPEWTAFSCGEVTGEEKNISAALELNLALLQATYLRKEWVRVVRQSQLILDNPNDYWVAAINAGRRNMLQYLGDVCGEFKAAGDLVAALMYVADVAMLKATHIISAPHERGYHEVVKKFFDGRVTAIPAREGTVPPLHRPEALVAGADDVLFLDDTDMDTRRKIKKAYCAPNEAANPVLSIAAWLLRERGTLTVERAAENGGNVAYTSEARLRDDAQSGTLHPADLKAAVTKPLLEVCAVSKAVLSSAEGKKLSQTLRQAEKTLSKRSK

[7] = target: T4, Tyrosyl-tRNA synthetase, putative (Trypanosoma cruzi (strain CL Brener)); test: Trypanosoma cruzi tyrosyl tRNA synthetase (TcYRS) SOP; format: functional; conditions: 30 µM
[8] = target: Chromo domain-containing protein 1 (Saccharomyces cerevisiae (strain ATCC 204508 / S288c) (Baker's yeast)) (UniProt P32657); test: ScCHD-1 Enzyme Inhibition Assay; format: functional; conditions: 30 µM; also: in the data most compounds retested in dose-response had high values
Chain of Chromo domain-containing protein 1 (Saccharomyces cerevisiae (strain ATCC 204508 / S288c) (Baker's yeast)) (P32657 whole entry, the tested form may be a part): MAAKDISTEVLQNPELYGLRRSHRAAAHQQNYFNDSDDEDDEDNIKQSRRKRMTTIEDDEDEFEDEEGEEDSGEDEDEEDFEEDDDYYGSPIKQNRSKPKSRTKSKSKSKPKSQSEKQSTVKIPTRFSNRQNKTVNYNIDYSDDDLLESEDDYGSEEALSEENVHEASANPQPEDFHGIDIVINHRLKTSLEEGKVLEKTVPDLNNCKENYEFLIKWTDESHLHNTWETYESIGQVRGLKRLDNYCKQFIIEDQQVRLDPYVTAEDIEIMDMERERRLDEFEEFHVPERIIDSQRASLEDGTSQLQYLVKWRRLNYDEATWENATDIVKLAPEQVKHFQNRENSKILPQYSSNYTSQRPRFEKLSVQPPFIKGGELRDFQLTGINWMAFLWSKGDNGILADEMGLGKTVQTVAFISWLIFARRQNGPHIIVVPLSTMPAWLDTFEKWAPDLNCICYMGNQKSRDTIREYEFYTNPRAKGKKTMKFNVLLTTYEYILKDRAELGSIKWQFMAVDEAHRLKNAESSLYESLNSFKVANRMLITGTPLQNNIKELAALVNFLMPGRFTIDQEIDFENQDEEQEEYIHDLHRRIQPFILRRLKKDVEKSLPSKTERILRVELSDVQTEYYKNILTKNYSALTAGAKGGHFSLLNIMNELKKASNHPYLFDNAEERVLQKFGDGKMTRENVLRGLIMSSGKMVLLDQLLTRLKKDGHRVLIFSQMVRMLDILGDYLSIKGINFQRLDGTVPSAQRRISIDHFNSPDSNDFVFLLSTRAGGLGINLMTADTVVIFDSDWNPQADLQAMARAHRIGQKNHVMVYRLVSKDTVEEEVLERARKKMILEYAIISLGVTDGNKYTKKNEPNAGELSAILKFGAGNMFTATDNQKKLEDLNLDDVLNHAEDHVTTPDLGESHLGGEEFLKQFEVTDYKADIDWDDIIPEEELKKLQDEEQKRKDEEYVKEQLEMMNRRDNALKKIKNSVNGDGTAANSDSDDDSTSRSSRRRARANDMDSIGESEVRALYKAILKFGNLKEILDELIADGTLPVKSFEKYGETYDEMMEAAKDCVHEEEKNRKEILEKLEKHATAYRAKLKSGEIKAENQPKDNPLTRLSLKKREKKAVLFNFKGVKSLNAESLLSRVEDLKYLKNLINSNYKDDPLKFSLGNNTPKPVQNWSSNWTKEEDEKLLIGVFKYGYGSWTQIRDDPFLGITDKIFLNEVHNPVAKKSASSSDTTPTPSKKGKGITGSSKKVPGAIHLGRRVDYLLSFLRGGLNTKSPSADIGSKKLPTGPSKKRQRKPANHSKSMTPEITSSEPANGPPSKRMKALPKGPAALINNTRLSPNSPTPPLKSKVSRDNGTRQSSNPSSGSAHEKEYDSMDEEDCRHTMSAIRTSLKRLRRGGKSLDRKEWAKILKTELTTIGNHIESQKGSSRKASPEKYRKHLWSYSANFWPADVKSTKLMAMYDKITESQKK

Chain of Sialic acid-binding Ig-like lectin 9 (Homo sapiens) (Q9Y336 whole entry): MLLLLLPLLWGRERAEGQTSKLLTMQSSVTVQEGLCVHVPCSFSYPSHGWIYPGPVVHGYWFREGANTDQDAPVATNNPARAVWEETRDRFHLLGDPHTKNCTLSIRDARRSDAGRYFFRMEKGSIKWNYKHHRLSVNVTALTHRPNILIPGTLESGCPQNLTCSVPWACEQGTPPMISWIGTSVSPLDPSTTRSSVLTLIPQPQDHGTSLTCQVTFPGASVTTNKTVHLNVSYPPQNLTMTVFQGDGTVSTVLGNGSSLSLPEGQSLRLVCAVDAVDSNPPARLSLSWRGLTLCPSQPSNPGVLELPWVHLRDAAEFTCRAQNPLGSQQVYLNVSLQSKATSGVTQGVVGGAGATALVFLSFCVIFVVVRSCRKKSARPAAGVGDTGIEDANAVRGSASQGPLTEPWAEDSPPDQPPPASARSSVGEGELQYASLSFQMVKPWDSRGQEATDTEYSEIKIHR
Chain of Protein translocase subunit SecA (Escherichia coli (strain K12)) (P10408 whole entry): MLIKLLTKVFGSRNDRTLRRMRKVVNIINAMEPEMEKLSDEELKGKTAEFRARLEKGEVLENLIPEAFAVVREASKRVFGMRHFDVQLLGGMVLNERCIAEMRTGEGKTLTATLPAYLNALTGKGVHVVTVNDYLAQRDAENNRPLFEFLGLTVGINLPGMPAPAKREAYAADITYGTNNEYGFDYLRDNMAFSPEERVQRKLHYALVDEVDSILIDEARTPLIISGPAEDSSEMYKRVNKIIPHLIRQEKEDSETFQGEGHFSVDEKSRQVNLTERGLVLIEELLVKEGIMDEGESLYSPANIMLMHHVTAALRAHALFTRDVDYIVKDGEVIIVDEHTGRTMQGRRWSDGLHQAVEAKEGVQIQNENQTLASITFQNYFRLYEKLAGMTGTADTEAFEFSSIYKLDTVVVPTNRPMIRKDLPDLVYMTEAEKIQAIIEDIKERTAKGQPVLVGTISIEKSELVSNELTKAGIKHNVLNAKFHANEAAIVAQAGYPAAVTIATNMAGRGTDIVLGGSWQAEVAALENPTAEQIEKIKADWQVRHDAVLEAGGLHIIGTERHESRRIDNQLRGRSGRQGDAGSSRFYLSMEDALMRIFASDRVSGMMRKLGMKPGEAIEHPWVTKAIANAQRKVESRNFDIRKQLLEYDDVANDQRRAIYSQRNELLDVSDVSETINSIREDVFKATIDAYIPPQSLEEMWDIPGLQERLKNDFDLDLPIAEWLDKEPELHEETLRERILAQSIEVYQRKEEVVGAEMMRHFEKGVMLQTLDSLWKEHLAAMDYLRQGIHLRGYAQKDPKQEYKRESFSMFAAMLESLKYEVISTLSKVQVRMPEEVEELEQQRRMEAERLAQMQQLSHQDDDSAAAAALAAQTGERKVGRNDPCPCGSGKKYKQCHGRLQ

SMILES	Percent Effect [1]	Percent Effect [2]	Percent Effect [3]	Percent Effect (Trypanosoma cruzi)	Percent Effect [4]	Percent Effect [5]	Percent Effect (Homo sapiens)	Percent Effect [6]	Percent Effect [7]	Percent Effect [8]
CNC(=O)[C@@H]1C[C@H]2CN(Cc3nccs3)C[C@H]2N1C	0.644%	27.3%	-2.68%	0.75%	2.28%	19.7%	11.3%	12.6%	22.5%	-5.35%
Cc1cnn(C2CCCN(C(=O)c3sccc3C#N)C2)c1 (stereo not given)	-7.04%	0%	-9.94%	-1.78%	-2.05%	-3.33%	30.2%	0.478%	1.21%	-3.26%
CN(C)C[C@@H]1C[C@@H]2CN(C(=O)c3ccoc3)CC[C@@H]2N1CC1CC1	-7.24%	11.7%	1.31%	-6.19%	0.913%	0.429%	11.2%	-4.83%	-2.5%	-4.24%
CCNC(=O)[C@@H]1C[C@@H](NC(=O)Cc2ccncc2)CN1Cc1ccsc1	-12.1%	2.7%	3.71%	-4.56%	-0.35%	11.6%	-2.37%	4.79%	2.44%	5.29%
Cc1cnc(CN2CCCC2c2noc(C)n2)cn1 (stereo not given)	-3.01%	-2.67%	-1.58%	0.602%	0.444%	14.5%	-11.3%	11.1%	12.8%	-6.87%
CC(=O)NCCC(=O)NCc1cccnc1-n1cnc2ccccc21	0.292%	0%	2.93%	6.69%	12.2%	1.71%	-5.79%	-0.532%	2.44%	98.3%
CCCn1ncc2c(C(=O)Nc3n[nH]c(SC)n3)cc(C3CC3)nc21	-0.744%	14.7%	-0.527%	-0.395%	-13.7%	11.8%	13.4%	-10.6%	17.5%	-26.6%
O=C(NC[C@]1(O)CN(Cc2ccccc2F)C[C@H]1O)c1ccccn1	-1.11%	12%	-1.14%	-2.37%	1.33%	10.5%	6.15%	4.23%	15%	-24.1%
O=C(CN1CCCS1(=O)=O)NCCOc1ccc2c(c1)CCC2	-6.62%	2.56%	4.23%	3.66%	5.74%	-10.2%	6.45%	1.44%	6.02%	-2.78%
COc1cccc(-n2nnc(C(=O)N3CCNC(=O)C3)c2C)c1	-4.4%	15.4%	-22.9%	9.11%	0.41%	8.96%	16%	5.26%	25.3%	22.3%
CC(C)OCCN(C)C(C)c1cccc(S(N)(=O)=O)c1 (stereo not given)	-5.89%	7.79%	-5.22%	-3.36%	2.66%	1.05%	15.1%	-1.96%	-2.35%	-1.17%
CCc1nc(C2CCCN2C(=O)CCCn2cccn2)no1 (stereo not given)	-1.9%	5.2%	9.24%	4.66%	8.4%	8.25%	4.76%	1.96%	4.71%	-9.39%
